Structures are written as SMILES. Records with an inconclusive call do not appear. Activity calls are given as the source filed them. The calls were made as follows: active = hit-call score of the fitted dose curve at least 0.9, where 1 is the maximum; inconclusive = response in the unintended direction; inactive = score below 0.9.

The results in this text go back to PubChem BioAssay AID2284347 (EPA ToxCast).

In this test the test system is rainbow trout Peroxisome Proliferator-activated Receptor alpha (PPARa), gene 110490141. Put plainly: ATG_rtPPARa_EcoTox2: Attagene TRANS-FACTORIAL EcoTox-2 HepG2 Assay for rainbow trout Peroxisome Proliferator-activated Receptor alpha (PPARa). On the procedure:
ATG_EcoTox2 is a cell-based, multiplexed assay created by modifying the existing Attagene TRANS-FACTORIAL system to include a panel of nuclear receptors from some or all the following species: human (Homo sapiens), african clawed frog (Xenopus laevis), rainbow trout (Oncorhynchus mykiss), japanese medaka (Oryzias latipes), and zebrafish (Danio rerio). The ECOTOX2-FACTORIAL format uses HepG2, a human liver cell line, with measurements taken at 24 hours after chemical dosing in a 24-well plate. ATG_rtPPARa_EcoTox2 is one of 29 assay components calculated in the ATG_EcoTox2 assay. It is designed to make measurements of mRNA induction, a form of inducible reporter, as detected with fluorescence intensity signals by Reverse transcription polymerase chain reaction (RT-PCR) and Capillary electrophoresis technology.The assay endpoint ATG_frPPARa_EcoTox2 was analyzed in the positive analysis fitting direction relative to DMSO as the negative control and baseline of activity. Using a type of inducible reporter, measures of mRNA for gain-of-signal activity can be used to understand the reporter gene at the transcription factor-level as they relate to the gene PPARa. Furthermore, this assay endpoint can be referred to as a primary readout, because this assay has produced multiple assay endpoints where this one serves a reporter gene function. […]

Take `O=C(O)C(F)(F)C(F)(F)C(F)(F)C(F)(F)C(F)(F)C(F)(F)C(F)(F)F`: the AC50 was 54.2 µM (active). On to `O=S(=O)(O)C(F)(F)C(F)(F)C(F)(F)C(F)(F)C(F)(F)C(F)(F)F`, for which the AC50 was 30.6 µM (active).
